Screening results (PubChem BioAssay)
Tau fluor cs: counter-screen for tau fibril formation inhibitors. 280,000 tested, 0.93% active. Potency, µM (highest dose often 57.7 µM). tau K18 P301L Alexa594 fluorescence, heparin fibrillization; note: nearly all actives have a fitted effect of over 55% in size
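Human K18 P301L tau (15 uM unlabeled plus 0.24 uM Alexa 594-labeled, final) in 100 mM sodium acetate pH 7 was mixed with compound and 20 uM heparin and incubated 6 hr at 37 C.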
Tau ThT inhib: blocks human tau fibril formation measured by thioflavin T. recombinant tau K18 P301L, heparin-induced fibrillization, ThT fluorescence. Potency, µM (highest dose often 57.4 µM), actives largely listed as inhibitors. AID 1460. P10636. 270,000 tested, 2.1% active; note: nearly all actives have a fitted effect of over 55% in size
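Heparin-induced fibrillization of the P301L-mutant K18 repeat-domain fragment of human tau was followed by ThT binding in quantitative high-throughput format.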
RORgamma inh: inhibitors of mouse ROR gamma transcriptional activity; P51450; Drosophila S2 Gal4-RORgamma UAS-luciferase reporter, 20 h; Potency, µM (series often up to 53.6 µM), actives largely listed as inhibitors; 310,000 tested, 5.4% active; AID 2551; note: nearly all actives have a fitted effect of over 60% in size
Target sequence (P51450 whole entry, looked up, the tested form may be a part): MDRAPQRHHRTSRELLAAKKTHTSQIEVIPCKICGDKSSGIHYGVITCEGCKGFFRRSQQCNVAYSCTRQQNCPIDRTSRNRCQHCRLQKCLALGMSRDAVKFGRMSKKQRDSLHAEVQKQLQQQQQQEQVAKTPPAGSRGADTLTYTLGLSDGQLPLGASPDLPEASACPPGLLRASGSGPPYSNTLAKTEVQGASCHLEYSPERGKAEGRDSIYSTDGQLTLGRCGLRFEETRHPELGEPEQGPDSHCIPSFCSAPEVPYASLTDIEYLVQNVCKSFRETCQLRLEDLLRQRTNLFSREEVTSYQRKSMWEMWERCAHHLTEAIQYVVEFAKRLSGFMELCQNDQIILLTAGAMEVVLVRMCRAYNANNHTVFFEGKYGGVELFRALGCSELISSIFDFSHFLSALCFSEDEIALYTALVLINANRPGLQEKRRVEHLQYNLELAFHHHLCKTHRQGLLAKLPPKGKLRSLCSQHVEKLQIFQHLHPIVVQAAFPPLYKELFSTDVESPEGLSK
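In this cell-based reporter format, copper sulfate (700 uM final) drives Gal4–ROR gamma fusion expression from a metallothionein promoter in Drosophila Schneider cells; compounds preincubated 1 hr, reporter read after 20 hr at ambient temperature.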
Tau fibril FP: blocks human tau fibril formation measured by polarization; P10636; K18 P301L tau heparin fibrillization, Alexa594 FP, 6 h; Potency, µM (top dose mostly 57.7 µM), most hits filed as inhibitors; 280,000 tested, 0.39% active; note: nearly all actives have a fitted effect of over 55% in size
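Heparin (20 uM) drove fibril formation of recombinant tau K18 P301L, 15 uM unlabeled with 0.24 uM Alexa 594 label, for 6 hr at 37 C in 100 mM sodium acetate pH 7. Fluorescence polarization (555/632 nm) read 1 hr after 30 uM ThT.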
Gal4-VP16 FLuc: inhibits Gal4-VP16 luciferase reporter, ROR gamma counter-screen; Drosophila S2 Gal4-VP16 UAS-luciferase, luminescence, 20 h; Potency, µM (top dose mostly 53.6 µM), usual class: inhibitors; 310,000 tested, 3.5% active;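 note: Gal4-VP16 expression switched on by copper sulfate through the metallothionein promoter; nearly all actives have a fitted effect of over 50% in size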
Large screens that a line does not name were inactive; [ ] = dose if it differs, or a comment. A selection: hits, their analogues and other compounds. The true share with any hit is near 7.3%. Calls come from the whole dose curve; as a rule, active = well fitted curve in the direction sought with a large enough effect; inconclusive = small, poorly fitted or top-dose-only effect, or another doubt; inactive = no such curve, though single readings can be large; an effect the other way counts as inactive or inconclusive.

N[C@H](CCC(=O)N[C@H](CSN=O)C(=O)NCC(=O)O)C(=O)O	Tau ThT inhib 22µM, Tau fibril FP inconclusive
COc1cc(/C=C2/SC(=NCc3ccccc3)N(Cc3ccccc3)C2=O)ccc1O	Tau fluor cs 10µM[quencher], Tau ThT inhib inconclusive
O=C(NC1CCCCC1)C(c1ccncc1)N(Cc1ccccc1)C(=O)c1ccc(-c2ccccc2)[nH]1 (centres undefined)	none
O=C(CCS(=O)(=O)c1cc(Br)cc2c1N(C(=O)C1CC1)CC2)NCc1ccc(Cl)cc1	none (no result: RORgamma inh, Gal4-VP16 FLuc)
COc1ccccc1NCC(O)Cn1c2ccccc2c2ccccc21 (centres undefined)	Tau fluor cs 10µM[quencher], Tau ThT inhib inconclusive, Tau fibril FP inconclusive
O=C(N/N=C/c1cc([N+](=O)[O-])ccc1O)Nc1ccccc1	Tau ThT inhib inconclusive, RORgamma inh 4.5µM, Gal4-VP16 FLuc 22µM
Cc1c(C#N)c(N)nc(Cl)c1C#N	none
CCOc1ccc(NC(=O)CCS(=O)(=O)c2ccc(Br)s2)cc1	none (no result: RORgamma inh, Gal4-VP16 FLuc)
COc1ccc(CCC(=O)NNC(=O)Cn2nc(C)cc2C)cc1	none (no result: Tau fluor cs, Tau ThT inhib, Tau fibril FP)
COc1ccc2no[n+]([O-])c2c1	RORgamma inh 6.3µM, Gal4-VP16 FLuc 7.1µM
COc1ccc(N2C(C(C)=O)=NN(c3ccccc3)C2c2cccs2)cc1 (centres undefined)	Tau fluor cs inconclusive, Tau ThT inhib inconclusive, Gal4-VP16 FLuc inconclusive
Nc1cc(N)cc(-c2nc3ccccc3[nH]2)c1	Tau fluor cs 13µM[quencher], Tau ThT inhib 13µM
Cc1ccc(C)c(N2CCN(C(=S)Nc3ccc4nc(N5CCOCC5)cc(C)c4c3)CC2)c1	Tau ThT inhib inconclusive, RORgamma inh 5.62µM, Tau fibril FP inconclusive, Gal4-VP16 FLuc inconclusive
O=C(/C=C\c1ccc2c(c1)OCO2)NC1CC(=O)N(c2ccc(F)cc2)C1 (centres undefined)	none (no result: RORgamma inh, Gal4-VP16 FLuc)
Cc1cccc(OC(=O)c2cc(-c3ccc4c(c3)OCCO4)on2)c1	none (no result: RORgamma inh, Gal4-VP16 FLuc)
COc1ccc(CC(=O)N2N=C(C)CC2(O)c2cccnc2)cc1OC (centres undefined)	RORgamma inh 11.2µM, Gal4-VP16 FLuc inconclusive
COc1ccc(N2CCN(S(=O)(=O)CCNC(=O)COc3ccccc3F)CC2)cc1	none (no result: RORgamma inh, Gal4-VP16 FLuc)
Cc1ccccc1-c1nccc(NCc2cccnc2)n1	none (no result: Tau fluor cs, Tau ThT inhib, Tau fibril FP)
CC(C)C(=O)NC(Nc1cccc2cccnc12)C(Cl)(Cl)Cl (centres undefined)	none
CCC1=NN(C(=O)Cc2ccc(OC)c(OC)c2)C(O)(C(F)(F)F)C1 (centres undefined)	RORgamma inh 15.8µM, Gal4-VP16 FLuc inconclusive
CSc1cccc(NC(=S)N2CCCN(Cc3cccc(Cl)c3)C2)c1	Tau fluor cs inconclusive, RORgamma inh 10µM, Tau fibril FP inconclusive, Gal4-VP16 FLuc inconclusive
O=C(N/N=C/C=C/c1ccccc1)c1ccncc1	RORgamma inh 2.8µM, Gal4-VP16 FLuc 7.1µM
Cc1ccc(-c2oc3ccccc3c(=O)c2OCC(=O)O)cc1	none
Cc1sc2ncnc(NCC3CCCO3)c2c1C (centres undefined)	Gal4-VP16 FLuc inconclusive
CCn1c2ccccc2c2cc(/C=N/NC(=O)c3ccccc3)ccc21	Tau ThT inhib inconclusive, RORgamma inh 8.91µM, Gal4-VP16 FLuc inconclusive
CC/C(=N\NC(=S)NC(C)C)c1ccc(OC)c(OC)c1	RORgamma inh 4.47µM, Gal4-VP16 FLuc 10µM
COc1cccc(C2CCCCN2Cc2nc(-c3ccc(C)o3)oc2C)c1 (centres undefined)	Tau ThT inhib inconclusive
CSc1nc(N)c2ncn([C@H]3O[C@H](COP(=O)(O)OP(=O)(O)OP(=O)(O)O)[C@@H](O)[C@@H]3O)c2n1	none
O=C(CNC(=O)c1ccccc1)N/N=C/c1cn[nH]c1-c1ccccc1	Gal4-VP16 FLuc inconclusive
COC(=O)c1ccc(C(NC(=O)OCc2ccccc2)/C(=C/[C@@H](C)C(=O)NCC2CC2)c2cccnc2)cc1 (some centres undefined)	none
COc1ccccc1C1CCCN1Cc1nc(-c2ccc(C)s2)oc1C (centres undefined)	RORgamma inh inconclusive
O=C(N/N=C/c1cc(Cl)ccc1O)c1ccncc1	RORgamma inh 3.2µM, Gal4-VP16 FLuc inconclusive
CCCOc1ccc([N+](=O)[O-])cc1C1NC(=S)NC(c2ccccc2)=C1C(=O)OCC (centres undefined)	RORgamma inh 6.3µM, Gal4-VP16 FLuc 20µM
CCOC(=O)Nc1ccc(Oc2ccccc2)cc1	RORgamma inh inconclusive
COc1ccc(C2=NN(C(N)=S)C(c3ccco3)C2)cc1 (centres undefined)	Tau ThT inhib inconclusive, RORgamma inh 10µM, Gal4-VP16 FLuc inconclusive
